Laboratory results published in ChEMBL document CHEMBL4513216, “Probing the Open Global Health Chemical Diversity Library for Multistage-Active Starting Points for Next-Generation Antimalarials” (ACS Infect Dis, 2020).
Screen size: about 68,000 compounds; about 2,700 (4%) showed an effect of 50% or more. This is one part of a sample in which strong results are shown more often than they occur.

These compounds were tested on Plasmodium berghei (assay: Screen against P. berghei liver stage (PbLuc), transformed with Luciferase, at 2uM). Details: tested at 2 uM.
Format: functional, HepG2
O=C(NCCn1ccnc1)c1ccn(-c2cccc(F)c2)n1 gave an INHIBITION of 8.37%.
O=C(c1ccccc1)N1C[C@H]2CC[C@@H](C1)N(S(=O)(=O)c1cccnc1)C2 gave an INHIBITION of -23.58%.
In the case of CN(C)CCCNCCC(Cc1ccccc1)C1CCOC(C)(C)C1 (stereo not drawn), the INHIBITION is reported as -18.52%.
For CC(NCc1ccsc1)c1ccc(OCc2nccn2C)cc1 (stereo not drawn), the INHIBITION was 24.05%.
Compound CC(C)N1CCC(c2nc3ccc(-c4ccnn4C)cn3n2)CC1 has an INHIBITION of 51.94%.
COc1cc2c(nn1)CCN(Cc1noc(CC(C)C)n1)C2 was tested, and the INHIBITION was 65.76%.
CN(C)CCNC(=O)c1cc(-c2cnc(N3CCCC3)nc2)cn1C gave an INHIBITION of 9.79%.
Work on O=C(O)CC1COCCN1CCCc1ccccc1 (stereo not drawn) yielded an INHIBITION of 3.35%.
CNc1cncc(C2CCCN2c2cc(C)ncn2)n1 (stereo not drawn) showed an INHIBITION of 5.15%.
Work on Cc1ccc(F)c(C(=O)N2C[C@@H](C(=O)O)[C@H](c3ccccc3)C2)c1Cl yielded an INHIBITION of 16.49%.
With COc1cccc(-c2ncc(CN3C[C@H]4CC[C@@H](C3)N(C)C4=O)s2)c1 the INHIBITION was 38.87%.
O=C(NCCCc1cccs1)N1CCCCC1CCO (stereo not drawn) was tested, and the INHIBITION was 39.97%.
CN(CCCNC(=O)CN1CCS(=O)(=O)CC1)c1ccccc1 was tested, and the INHIBITION was -20.29%.
O=C(c1cc(F)ccc1O)N1CCN(C(=O)C2CCC2)CC1 showed an INHIBITION of -10%.
Compound CN(C)C(=O)N1CCN(C)c2ncccc2C1 has an INHIBITION of 47.25%.
With CC(C)COC(C)C(=O)N1CCCCC1 (stereo not drawn) the INHIBITION was 30.68%.
In the case of CS(=O)(=O)N1C[C@H](C(=O)Nc2cccnc2)[C@@H]2CCO[C@@H]2C1, the INHIBITION is reported as 51.27%.
O=C(NCC1CCOC1)c1csc(-c2cccc(Cl)c2)n1 (stereo not drawn) showed an INHIBITION of 25.74%.
Cc1cccnc1CN1CC[C@@](C)(O)[C@H](Oc2ccccc2)C1 showed an INHIBITION of 37.4%.
In the case of Cc1nc(C)n(CC(C)C(=O)N2CCC(NS(C)(=O)=O)CC2)n1 (stereo not drawn), the INHIBITION is reported as 5.85%.
Compound Cc1cc(C)c2c(N3CCC(C(=O)N4CCCC4)CC3)ncnc2n1 has an INHIBITION of 36.74%.
Compound Cc1ccc(CCN2CCC(N(C)Cc3noc(C4CC4)n3)C2)cc1 (stereo not drawn) has an INHIBITION of 54.85%.
c1ccc(C2CCCN(Cc3cc4n(n3)CCNC4)CC2)cc1 (stereo not drawn) showed an INHIBITION of 9.57%.
C[C@@H]1CN(C(=O)CCc2nncn2C)CC[C@@]1(O)C1CCC1 gave an INHIBITION of 12.43%.
CN(CCc1cccc2ccccc12)Cc1nc(N)nc(N(C)C)n1 gave an INHIBITION of -3.1%.
Compound CC(C)(C)NS(=O)(=O)c1ccc(NC(=O)C2CC2)cc1 has an INHIBITION of 17.2%.
CCCc1nnc(N2CC[C@](C)(O)[C@H](C)C2)s1 showed an INHIBITION of 40.28%.
In the case of O=C(c1cnccn1)N1CCN2C[C@H](OCc3ccccc3F)C[C@H]2C1, the INHIBITION is reported as -6.88%.
For O=C(NCCc1ccncc1)c1ccc(N2CCOCC2)cc1, the INHIBITION was 68.9%.
With Cc1ccc2nc(C(=O)N3CCCC[C@]4(C)NC(=O)CCC[C@H]34)cn2c1 the INHIBITION was 55.74%.
Cn1ccc(CS(=O)(=O)Cc2ccccc2)cc1=O showed an INHIBITION of 36.53%.
Work on CC(Cn1cncc1-c1cnn(Cc2ccccc2)c1)N1CCCCC1 (stereo not drawn) yielded an INHIBITION of -22.72%.
In the case of CC1CCc2nc(O)c(C(=O)NCCCN3CCN(C)CC3)cc2C1 (stereo not drawn), the INHIBITION is reported as 68.39%.
CN1CCOC(CNCc2csc(C3CCCC3)n2)C1 (stereo not drawn) was tested, and the INHIBITION was 60.71%.
Cc1ccc(CN(C)C(=O)CN2CCCC(Cn3cncn3)C2)cc1 (stereo not drawn) was tested, and the INHIBITION was 10.4%.
With CSCc1ccc(C(=O)NCCCNc2ccc(C(F)(F)F)cn2)cc1 the INHIBITION was 6.77%.
In the case of NC1CCc2c(ccc(=O)n2Cc2ccncc2)C1 (stereo not drawn), the INHIBITION is reported as 55.11%.
For NCCc1cccc(CN2CCN(c3ccccc3)C(=O)C2)c1, the INHIBITION was 22.72%.
COc1cncc(-n2ccnc2-c2ccc(C(=O)O)s2)c1 gave an INHIBITION of 48.58%.
In the case of CC(C)c1ccc(C(N)c2cccs2)cc1 (stereo not drawn), the INHIBITION is reported as -61.99%.
For CCOCC1CCN(C(=O)C(c2cccc(F)c2)N(C)C)CC1 (stereo not drawn), the INHIBITION was -15.23%.
With CCCn1cc(C(=O)NC2CCN(CC(=O)NC3CC3)CC2)c(C)n1 the INHIBITION was 16.35%.
Cc1cnn(C2CCCN(C(=O)c3ccccc3-n3cnnn3)C2)c1 (stereo not drawn) showed an INHIBITION of -31.16%.
For COc1cccc(OCC(=O)NS(=O)(=O)c2ccc(Br)s2)c1, the INHIBITION was -4.22%.
CC(=O)N1N=C(c2ccccc2)OC1C(=O)NCCC1=CCCCC1 (stereo not drawn) gave an INHIBITION of 85.54%.
With Cc1cncc(C(=O)N2CCO[C@H]3[C@H](Oc4ccccn4)CC[C@@H]32)c1 the INHIBITION was 28.88%.
Work on O=c1c2sccc2nc2n1CCN(Cc1ccccc1C(F)(F)F)CC2 yielded an INHIBITION of 26.56%.
CC(CNC(=O)c1cnccn1)Oc1cccc(Br)c1 (stereo not drawn) was tested, and the INHIBITION was 30.75%.
Compound Cc1ccc(NS(=O)(=O)c2cc3c(c(C(=O)O)c2)OCCO3)c(F)c1 has an INHIBITION of 57.95%.
Cc1ccc(-c2nc(CN3CCn4c(nnc4C4CC4)C3)cs2)o1 gave an INHIBITION of -110.74%.
For CCC(C)NC(=O)c1cc(S(=O)(=O)N(C)C)c(C)s1 (stereo not drawn), the INHIBITION was 25.9%.
Cc1cccc(S(=O)(=O)N2C[C@@H]3C[C@@H](c4nc(C)no4)O[C@@H]3C2)c1 gave an INHIBITION of 0.8%.
CCS(=O)(=O)N1CC[C@H]2C(=O)N(Cc3cccnc3)CCO[C@H]2C1 showed an INHIBITION of 58.52%.
